The structures appear in SMILES notation. About 83,000 compounds went through this panel and 20% of them were active in at least one assay; those are over-represented in the sample as a whole.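 A percent growth of 40 corresponds to 60% growth inhibition; 0 means no net growth; -100 means all cells died. Active threshold: below 10.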 Values without a mark were called inactive.

The test system of this test is ACHN renal. Kind of test: NCI-60 one-dose screen, 48 h (100 = growth as untreated, 0 = no growth, -100 = all killed). To be noted: 10 µM unless noted.
Regarding `Nc1ccc(S(=O)(=O)c2ccc(NO)cc2)cc1`, the growth is 114%.

Turning to `COc1cc(NC(C)CCCN)c2nccc(C)c2c1OC` (centres undefined), the growth was 100%. Under `CCCC(=O)NNc1[nH]c(-c2cc(OC)c(OC)c(OC)c2)cc1C(=O)OCC` stands 81%; under `CC(C)OC(=O)c1ccc2n1CCCc1cnc(Nc3ccccc3)nc1-2`, 74.8%; under `COC(=O)c1ccc2[nH]c(O)c(C(=Nc3ccc(N(C)C(=O)CN4CCN(C)CC4)cc3)c3ccc(OC)cc3)c2c1`, 14.9%.

On to `CC(=O)c1cc(Nc2cc(C)nc(N)n2)cc(C(C)=O)c1`, for which the growth is 102%. The same measure for `CCOC(=O)C1=C(C(F)(F)F)NC(=S)NC1CN1C(=O)c2ccccc2C1=O` (centres undefined): 105%; for `CC(C)OC(=O)[C@H](C)N[P@@](=O)(OC[C@@]1(C)O[C@@H](n2cc(F)c(N)nc2=O)C[C@@H]1O[P@](=O)(N[C@@H](C)C(=O)OC(C)C)Oc1ccccc1)Oc1ccccc1`: 92.4%. Under `COc1ccc(Cn2cc3c(c2-c2ccccc2)CCc2cnoc2-3)cc1OC` stands 57.7%. Take `CC1C(=O)CCCC1=O`: the growth is 104%. The same measure for `Brc1ccc(-c2nc3ccccc3s2)cc1`: 92%; for `O=C(Nc1cccc(Cn2c(=O)[nH]c3ccc(Oc4ncccn4)cc3c2=O)c1)c1ccc(Cl)cc1`: 40.3%. The same measure for `Cc1ccc(S(=O)(=O)Nc2cccc(Cn3c(=O)[nH]c4ccc(Oc5ncccn5)cc4c3=O)c2)cc1`: 87.7%; for `CC1(C)Oc2cc3oc(=O)ccc3cc2C[C@@H]1OCCOS(=O)(=O)c1ccc(C#N)cc1`: 95.2%.

Values taken from PubChem BioAssay (NCI).
